The Inhibition is the relative decrease from the control value, in per cent. Read a high Inhibition as strong suppression.

What all share (format): functional
The test system of test [1] is Plasmodium falciparum. The experiment in a line: GSK_TCMDC: Inhibition of Plasmodium falciparum 3D7 in whole red blood cells, using parasite LDH activity as an index of growth. Test compounds present at 2uM.
The subject of test [2] is Plasmodium falciparum. The experiment in a line: GSK_TCMDC: Inhibition of Plasmodium falciparum Dd2 in whole red blood cells, using parasite LDH activity as an index of growth. Test compounds present at 2uM.
For another test, the system named is HepG2. The experiment in a line: GSK_TCMDC: Percent inhibition of human HepG2 cell line. Test compounds present at 10uM.

`O=C(Nc1cccc(CN2CCCN(Cc3cccc(Cl)c3)CC2)c1)c1ccc(Br)cc1.O=C(O)C(F)(F)F`: the results for the Inhibition in the test with Plasmodium falciparum [1], with Plasmodium falciparum [2] and in the test with HepG2 were 92%, 16% and 38%, respectively.
The like results for `O=C(CCc1cccnc1)Nc1cccc(-c2ccc(-c3nc4cc(C(F)(F)F)ccc4[nH]3)cc2)c1` were, in that order, 93%, 0% and 38%.
The corresponding values for `Cc1cccc2nc(-c3ccc(-c4ccc(NC(=O)CN5CCN(C)CC5)cc4)cc3)[nH]c12` are 100%, 83% and 29%.
The corresponding values for `CCN(CCCN1CCCCC1)c1nccc(Nc2ccc(Cl)cc2)n1` are 89%, 63% and 19%.
For `CCCCCCn1c(Sc2ccc(C#N)c([N+](=O)[O-])c2)nnc1-c1cc(OC)cc(OC)c1`, the Inhibition was 95% with Plasmodium falciparum [1], 41% with Plasmodium falciparum [2] and 35% with HepG2.
Regarding `Oc1ccc2[nH]c(-c3ccc(F)cc3F)nc2c1CN1CCC(O)(c2ccccc2)CC1`, the Inhibition in the test on Plasmodium falciparum [1] worked out at 96%; with Plasmodium falciparum [2] it was 70%; with HepG2, 16%.
On to `CCOc1cc(C(=O)NCC2CCN(CC3CCCCC3)CC2)ccc1-c1nc2cc(Cl)ccc2[nH]1`, for which the Inhibition in the test on Plasmodium falciparum [1] worked out at 98%; in the test on Plasmodium falciparum [2] it was 59%; in the test on HepG2, 14%.
`Cc1cc(=NN=Cc2ccccc2Cl)c2cc(C(F)(F)F)ccc2[nH]1`: the Inhibition was 100% in the test on Plasmodium falciparum [1], 75% in the test with Plasmodium falciparum [2] and 0% in the test with HepG2.
The like results for `O=C1NC(=S)N/C1=C/C=C/c1ccc([N+](=O)[O-])o1` were, in that order, 82%, 30% and 7%.
The like results for `COc1cccc(C=NNc2cc(C)nc3c(OC)cccc23)c1` were, in that order, 99%, 58% and 6%.
The like results for `COc1ccc2nc(-c3ccccc3)cc(N/N=C/c3ccc([N+](=O)[O-])cc3)c2c1` were, in that order, 100%, 100% and 89%.
Regarding `CC(=O)c1cccc(NC(=O)NC2CCN(CCCCCNC(=O)/C=C/c3ccc(Cl)c(Cl)c3)CC2)c1`, the results for the Inhibition in the test with Plasmodium falciparum [1], with Plasmodium falciparum [2] and with HepG2 were 94%, 1% and 7%, respectively.
As for `CN1CCC(NCc2ccc(-c3ccc(S(=O)(=O)NCc4ccccc4)c(F)c3)cc2)CC1.O=C(O)C(F)(F)F`, the Inhibition with Plasmodium falciparum [1] is 99%; in the test with Plasmodium falciparum [2] it was 89%; in the test on HepG2 it was 53%.
The like results for `CCN(CC)S(=O)(=O)c1ccc(Cl)c(C(=O)Nc2ccc3nc(C)sc3c2)c1` were, in that order, 96%, 94% and 9%.
The like results for `CCN(c1cc(C)nc(Nc2ccc(Cl)cc2)n1)[C@H]1CCN(Cc2ccccc2)C1` were, in that order, 94%, 31% and 46%.
In the case of `COc1ccc(C(C(=O)NC2CCN(C[C@H](O)c3ccnc4ccc(OC)cc34)CC2)N2CCN(c3ccc(F)cc3)CC2)cc1` (stereo partly drawn), the Inhibition is 97% with Plasmodium falciparum [1], 86% in the test with Plasmodium falciparum [2] and 16% in the test on HepG2.
The like results for `Cc1noc(NC(=O)c2sc3ccccc3c2O)c1C` were, in that order, 90%, 50% and 0%.
The corresponding values for `Cc1c(CCc2cccc(F)c2F)[nH]c2ccccc2c1=O` are 91%, 90% and 41%.
With `CC1CN(Cc2ccccc2)CCN1c1ccc(NC(=O)c2cccs2)cc1.O=C(O)C(F)(F)F` (stereo not drawn), the Inhibition with Plasmodium falciparum [1] was determined as 96%; in the test on Plasmodium falciparum [2], 96%; with HepG2 it was 0%.
As to `CN(C)CCC1CCN(CCS(=O)(=O)c2cccc(Nc3ccc(-c4ccsc4)cn3)c2)CC1`, the Inhibition came to 97% in the test on Plasmodium falciparum [1], 6% with Plasmodium falciparum [2] and 49% in the test with HepG2.
Take `COc1ccc(-c2ccccc2CNC2Cc3ccccc3C2)cc1S(=O)(=O)NCCN1CCCC1.O=C(O)C(F)(F)F`: the Inhibition was found to be 96% in the test on Plasmodium falciparum [1], 47% in the test on Plasmodium falciparum [2] and 18% with HepG2.
Consider `COc1ccc(NC(=O)Nc2ccc(-c3ccncc3)c(C(F)(F)F)c2)cc1N1CCN(C)CC1`, for which the Inhibition in the test with Plasmodium falciparum [1] stood at 100%; in the test with Plasmodium falciparum [2], 62%; with HepG2 it was 5%.
The corresponding values for `CC(=O)c1cccc(NC(=O)c2ccc(Cl)c(S(=O)(=O)N3CCc4ccccc43)c2)c1` are 93%, 11% and 13%.
The corresponding values for `Cc1ccccc1C1CCN(C2CCC(NC(=O)/C=C/c3cccc(C(F)(F)F)c3)CC2)CC1` (stereo not drawn) are 100%, 54% and 96%.
The like results for `Cc1cc(NCCc2ccccc2)nc(NC(=N)Nc2ccccc2Cl)n1` were, in that order, 100%, 7% and 20%.
As to `O=C(NC1CCN(c2ccnc3ccccc23)C1)c1cccc(C(F)(F)F)c1.O=C(O)C(F)(F)F` (stereo not drawn), the Inhibition with Plasmodium falciparum [1] was found to be 94%; in the test with Plasmodium falciparum [2], 86%; in the test on HepG2, 28%.
The like results for `O=c1cc(NCCCNCc2ccc(C(F)(F)F)c(F)c2)[nH]c2ccccc12` were, in that order, 93%, 26% and 5%.
The like results for `CNc1ccc(CNCc2ccc(-c3ccc(-c4nc5cccc(C)c5[nH]4)cc3)cc2)cc1.O=C(O)C(F)(F)F` were, in that order, 100%, 92% and 35%.
`CC(C)[C@H](NCC(=O)c1ccccc1)C(=O)O.Cl`: the Inhibition came out at 99% in the test on Plasmodium falciparum [1], 0% in the test with Plasmodium falciparum [2] and 6% in the test on HepG2.
The like results for `N=C(N)Nc1nc(-c2cccc(NC(=O)NCc3ccc(OC(F)(F)F)cc3)c2)cs1` were, in that order, 100%, 26% and 0%.
The corresponding values for `Cc1cc(CNCC(CCNc2cc(=O)c3ccccc3[nH]2)NCc2cc(Br)cc(Br)c2)oc1C` (stereo not drawn) are 98%, 85% and 4%.
